Source: PubChem BioAssay (NCATS)
Inconclusive results are not listed. The source made the active and inactive calls. Calls come from the whole dose curve; as a rule, active = well fitted activation curve with a large enough effect; inconclusive = small, poorly fitted or top-dose-only effect; inactive = no such curve, though single readings can be large or run the other way.

Target: Rap guanine nucleotide exchange factor 3 (Homo sapiens) (UniProt O95398)
Assay: Confirmatory qHTS for agonist of cAMP-regulated guanine nucleotide exchange factor 3 (EPAC1) (AID 1645881);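 note: EPAC1 catalysed release of BODIPY-GDP from Rap1B seen as fluorescence loss; 100% = effect of cAMP agonist control; nearly all actives have a fitted effect of over 75% in size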
Settings: EPAC1 Rap1B BODIPY-GDP exchange fluorescence; series mostly up to 154 µM; activation: at the top concentration

Chain of Rap guanine nucleotide exchange factor 3 (Homo sapiens) (O95398 whole entry, looked up): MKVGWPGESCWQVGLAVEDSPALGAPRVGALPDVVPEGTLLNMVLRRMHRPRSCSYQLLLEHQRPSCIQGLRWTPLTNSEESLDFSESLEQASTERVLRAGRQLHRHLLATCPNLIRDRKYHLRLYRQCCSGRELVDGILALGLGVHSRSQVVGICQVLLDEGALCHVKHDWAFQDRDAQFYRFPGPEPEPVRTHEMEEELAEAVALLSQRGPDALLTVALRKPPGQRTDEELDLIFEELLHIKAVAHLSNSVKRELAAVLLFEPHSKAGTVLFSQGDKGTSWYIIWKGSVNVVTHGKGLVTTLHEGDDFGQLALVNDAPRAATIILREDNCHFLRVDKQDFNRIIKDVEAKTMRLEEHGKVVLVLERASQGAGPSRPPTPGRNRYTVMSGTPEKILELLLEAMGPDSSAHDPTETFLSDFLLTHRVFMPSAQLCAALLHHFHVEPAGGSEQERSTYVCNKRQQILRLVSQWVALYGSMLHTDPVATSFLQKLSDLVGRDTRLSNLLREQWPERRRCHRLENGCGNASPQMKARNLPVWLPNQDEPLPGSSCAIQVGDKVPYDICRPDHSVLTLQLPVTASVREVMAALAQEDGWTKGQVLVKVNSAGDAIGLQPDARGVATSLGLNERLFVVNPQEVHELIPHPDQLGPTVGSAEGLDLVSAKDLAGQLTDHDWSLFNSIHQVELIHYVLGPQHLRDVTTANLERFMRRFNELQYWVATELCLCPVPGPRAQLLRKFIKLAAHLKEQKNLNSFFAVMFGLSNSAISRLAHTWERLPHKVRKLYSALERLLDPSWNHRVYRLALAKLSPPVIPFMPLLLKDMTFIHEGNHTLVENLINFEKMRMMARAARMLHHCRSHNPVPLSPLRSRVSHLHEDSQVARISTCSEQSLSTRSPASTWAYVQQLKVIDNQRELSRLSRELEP

activation, inactive:
COc1cn(-c2ccccc2)nc1C(=O)Nc1ccc(C)cc1Cl 7.07%
Cc1cccc(Nc2nnc(SC/C(O)=C(\C#N)c3nc4ccccc4[nH]3)s2)c1 4.29%
COc1ccc(-n2c(NC(=O)c3ccco3)c(C#N)c3nc4ccccc4nc32)cc1 9.96%
COc1ccc(OC)c(CNC(=O)CCCc2cn(C)c3ccccc23)c1 7.35%
N#CCCN(CCC#N)S(=O)(=O)c1ccc(C(=O)Nc2nnc(C3=COCCO3)o2)cc1 -3.94%
O=C1C(Cl)=C(NCCc2ccccc2)C(=O)c2ccccc21 2.94%
CN(CCOc1ccc(Br)cc1)C(=O)CNC(=O)c1ccc2ccccc2c1 9.34%
Oc1c(Br)cc(Br)cc1CNc1cccc2cccnc12 16.8%
Cc1ccc(-c2nc3c(c(=O)[nH]c(=O)n3Cc3ccccc3)n2C)o1 0.359%
O=C(Nc1c(-c2ccc3c(c2)OCO3)[nH][nH]c1=O)c1ccccc1 19.7%
Cc1cccc(Cn2c(COc3ccccc3)nc3ccccc32)c1 21.6%
Cc1ccc(C)c(N2CCN(C(=O)c3ccc4c(=O)n5c(nc4c3)CCCCC5)CC2)c1 -3.67%
CCN(CCCNC(=O)c1cc2cc3ccc(OC)cc3nc2s1)c1cccc(C)c1 3.69%
CCc1nc(Oc2cccc(F)c2)c2oc3ccccc3c2n1 1.64%
CC(c1nc2ccccc2n1Cc1ccccc1)n1c(-c2cnccn2)nc2ccccc21 (stereo not given) 15.9%
O=C(Nc1ccccc1C(=O)O)c1cccc(NC(=O)c2ccc(Br)o2)c1 10.7%
Cc1ccn2c(=O)nc(SCC(=O)Nc3ccc4c(c3)OCO4)nc2c1 1.54%
CCOc1cc(-c2ccc(OC(=O)c3ccccc3)c(OC)c2)cc(=O)c2c(C)oc(C)c12 -6.15%
O=C(O)c1ccn2c(C(=O)c3ccc(Cl)cc3)c(-c3ccccc3)cc2c1 -4.58%
Cc1cc(C)c(S(=O)(=O)c2ccccc2)c(OC(=O)c2c(F)cccc2F)n1 4.1%
CCc1ccc(/C=C2\SC(=S)N(CCCC(=O)Nc3ccccc3C(=O)O)C2=O)cc1 -3.12%
Cc1ccc(NC(=O)CC2S/C(=N/N=C3\CCCc4ccccc43)NC2=O)cc1 (stereo not given) 12.8%
Cc1ccc(Nc2c(-c3ccccn3)nc3cccc(C)n23)cc1 13.1%
COc1ccccc1-c1nnc(SCC(=O)c2ccc(C3CCCCC3)cc2)n1Cc1ccco1 -0.724%
O=C(O)c1ccc(/C=N/NC(=O)c2cc(-c3ccc4c5c(cccc35)CC4)n[nH]2)cc1 19.2%
O=C(CSc1nc(O)cc(=O)n1-c1ccccc1)Nc1ccc2c3c(cccc13)CC2 3.16%
Oc1ccc(NCc2cccc(OCc3ccccc3)c2)cc1 15.6%
C#Cc1ccc([C@@H]2C=C(C(=O)OCC=C)O[C@H](OCc3ccc(CO)cc3)C2)cc1 8.21%
COCCN1C(=O)c2[nH]nc(-c3ccccc3O)c2C1c1ccc(Cl)c(Cl)c1 (stereo not given) -10.5%
CC(C)Nc1nc(NC(C)C)nc(OCCOC(=O)c2ccccc2)n1 15.2%
CC(C)CNc1ncnc2onc(-c3ccc(Cl)cc3)c12 -0.592%
COc1ccc(OC)c(NC(=O)C2(C)CCN2CCc2ccccc2)c1 (stereo not given) 25.6%
Oc1ccc2ccccc2c1/C=N/c1nc2c(s1)CCCC2 10.4%
CCc1ccc2c(c1)NC(=O)C2(C)Cc1ccc(F)cc1 (stereo not given) 15.1%
ON=C(c1ccccc1)c1ccc2c3c(cccc13)CC2 16.9%
Cc1ccc(C)c(OC(C)C(=O)Nc2ccc(S(=O)(=O)Nc3nccs3)cc2)c1 (stereo not given) 16%
CC(=O)C(=Cc1ccc(Cl)cc1)C(=O)c1ccccc1 12.4%
Oc1ccc(Cc2ccc(Cl)cc2)c(O)c1 8.38%
CCOc1cc(CNc2ccc(O)cc2)cc(Cl)c1OCc1ccccc1 13.4%
COc1ccc(Nc2cc(C(=O)NCCCN3CCN(c4ccccc4F)CC3)c3ccccc3n2)c(OC)c1 -5.39%
